In PubChem BioAssay AID1845225 (National Center for Advancing Translational Sciences (NCATS), 2023):
Inconclusive results are not listed. The source made the active and inactive calls. Calls follow the shape of the dose curve; as a rule, active = well fitted curve in the direction sought with a large enough effect; inconclusive = small, poorly fitted or top-dose-only effect, or effect the other way, or another doubt; inactive = no such curve, though single readings can be large or run the other way.

Test: Confirmatory redox qHTS assay for identification of artifact compounds.
Settings: Amplex Red/HRP redox cycling with DTT, fluorescence; series mostly up to 39 µM
Procedure, shortened: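 Amplex Red (25 uM final) and HRP (250 mU/mL final) in HBSS, compound 15 min, then 250 uM DTT final 30 min, room temperature, dark; fluorescence 525/598 nm, normalized to DMSO and 10 uM DA3003, Hill fitted.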

outcome, inactive:
COc1cc2c(NC3CCN(C)CC3)nc(N3CCCN(C)CC3)nc2cc1OCC1CCCNC1 (stereo not given)
Cc1ccccc1NC(=O)Cn1c(=O)n(CCc2ccccc2)c(=O)c2sc3ccccc3c21
O=C(Cn1nc(-c2ccc(Cl)cc2)ccc1=O)NCCc1ccccc1
COc1ccc(-c2nc(CS(=O)CC(=O)NCCc3ccccc3)c(C)o2)cc1OC (stereo not given)
COc1ccc(-c2cc(=O)c3ccccc3o2)cc1
COc1ccc(C(=O)Nc2nc3c(s2)CCCC3)cc1Cl
COc1ccc(C(=O)Nc2ccc(-n3nncc3-c3ccccc3)cc2)cc1OC
O=C(NCCSc1c(-c2ccc(Br)cc2)[nH]c2ccccc12)c1ccc(S(=O)(=O)N2CCOCC2)cc1
COc1ccccc1NC(=O)CSc1nnc(NC(=O)NC2CCCCC2)s1
Cc1nc(-c2ccccc2C(C)C)nc(NCc2ccc(-c3cccnc3)cc2)c1C
O=C(Nc1ccc(C(F)(F)F)cc1)C1(c2cccs2)CCOCC1
COc1cc2c(NC3CCN(C)CC3)nc(N3CCN(C)CC3)nc2cc1OCCCN(C)C
COc1ccc(N2CCN(Cc3cc(=O)oc4ccc(OC)cc34)CC2)cc1
CC(C)Oc1ccc(CNC(=O)Cc2ccc(NC(=O)N3CCSc4ncccc43)cc2)cc1
CCC(CC)c1nn2c(=O)cc(COc3ccc(NC(=O)c4ccccc4C)cc3)nc2s1
O=S(=O)(NCCCCNS(=O)(=O)c1cccc2cccnc12)c1cccc2cccnc12
COc1ccccc1CNC(=O)CCC(=O)N1Cc2ccccc2Oc2ncccc21
CC1(C)S[C@@H]2[C@H](NC(=O)C3(N)CCCCC3)C(=O)N2[C@H]1C(=O)O
CCOc1ccc(Cn2c(=O)sc3ccccc32)cc1
Cc1cccc(N2CCN(CCCNC(=O)c3nnc(Cc4c(F)cccc4Cl)o3)CC2C)c1 (stereo not given)
COc1cc2nc(N3CCCCC3)nc(NC3CCN(Cc4ccccc4)CC3)c2cc1OC
C=C[C@@]1(C)C[C@H](OC(=O)CSC(C)(C)CNC(=O)[C@@H](N)C(C)C)[C@@]2(C)C(C)CC[C@@]3(CCC(=O)[C@@H]32)[C@H](C)[C@H]1O (stereo not given in full)
O=C1C2C3CCCC3=C3CCCC3C2C(=O)N1c1ccc(Cl)cc1 (stereo not given)
O=C(CCn1c(=O)c2cccn2c2cccnc21)N1CCN(c2ccccc2F)CC1
Cc1cc(C)c(S(=O)(=O)NCC(c2ccco2)S(=O)(=O)c2cccs2)c(C)c1 (stereo not given)
CCOC(=O)C1CCN(C(c2ccc(OCC)cc2)c2c(O)cc(C)n(CCOC)c2=O)CC1 (stereo not given)
Clc1ccccc1CNc1ncnc2nc[nH]c12
Cc1ccc(NC(=O)c2ccc3c(c2)NC(=O)c2ccccc2S3)cc1
Cc1cccc(C(=O)NCCc2nc3ccccc3n2CCC(C)C)c1
Cc1cc(C(=O)N2CCN(c3cccc(Cl)c3)CC2)c2c(C)nn(-c3ccccc3Cl)c2n1
O=C1c2oc3ccc(F)cc3c(=O)c2C(c2cccc([N+](=O)[O-])c2)N1CCCN1CCOCC1 (stereo not given)
Cc1ccc2c(c1)cc(C(=O)NCc1ccc(F)cc1)n2C
Cc1ccc(Cl)cc1N1C(=O)N(Cc2ccc(C#N)cc2)c2ccccc2S1(=O)=O
COC(=O)c1c(OCc2ccccn2)cc(=O)n2c1CCN(C(=O)c1n[nH]c3c1CCCC3)CC2
Cc1ccc(C)c(NC(=O)CN2CCCN(Cc3cccc(Cl)c3)S2(=O)=O)c1
Cc1cccc(C)c1NC(=O)CCSCCc1ccccn1
CN(C(=O)CSc1nc2ccc(NC(=O)c3cccs3)cc2s1)c1ccccc1
CC(C)C[C@H](NC(=O)[C@@H](Cc1c[nH]c2ccccc12)NC(=O)[C@H](Cc1ccc(O)cc1)NC(=O)[C@H](CO)NC(=O)[C@H](Cc1c[nH]c2ccccc12)NC(=O)[C@H](Cc1cnc[nH]1)NC(=O)[C@@H]1CCC(=O)N1)C(=O)N[C@@H](CCCN=C(N)N)C(=O)N1CCC[C@@H]1C(=O)NCC(N)=O
CC[C@H](C)CCCCC(=O)N[C@@H](CCN)C(=O)N[C@H](C(=O)N[C@@H](CCN)C(=O)N[C@H]1CCNC(=O)[C@@H]([C@H](C)O)NC(=O)[C@H](CCN)NC(=O)[C@H](CCN)NC(=O)[C@H](CC(C)C)NC(=O)[C@@H](CC(C)C)NC(=O)[C@H](CCN)NC1=O)[C@@H](C)O
O=C(NC1CCCCCC1)c1ccc(CS(=O)c2ccc(Br)cc2)o1 (stereo not given)
